Five molecules from PubChem BioAssay (NCATS) can be followed below.

Several values for one entry are separate records, joined by “and”; a condition that tells them apart may be missing. Identical values can stand only once. Unmarked numbers belong to inactive results. Inconclusive results are not listed. Activity calls are given as the source filed them. Unless noted, calls follow the shape of the dose curve; as a rule, active = well fitted curve in the direction sought with a large enough effect; inconclusive = small, poorly fitted or top-dose-only effect, or another doubt; inactive = no such curve, though single readings can be large; an effect the other way counts as inactive or inconclusive.

Assay [1] is described as follows: Cell Viability - Hek293 (AID 427;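 active = compounds whose dose-response curve shows a full or clear partial loss of cell viability, called from curve shape rather than a numeric limit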;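 also: potency is read from the fitted curve at half-maximal effect; cells exposed to compound for 40 hours at 37 °C before reading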). The settings on record: qHTS. An outline of the steps:
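HEK293 cells in complete medium were exposed to compound for 40 hr at 37 °C, then cellular ATP was read by CellTiter-Glo luminescence. Data were normalized to DMSO (basal) and 100 uM tamoxifen (100% inhibition), and AC50 came from Hill fits.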
(qHTS replaces the single test concentration by a dilution series.)

The nature of assay [2]: Cell Viability - SK-N-SH (AID 435; calls by dose curve;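 also: potency is read from the fitted curve at half-maximal effect; compound exposure lasted 40 h at 37 °C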). The settings on record: SK-N-SH neuroblastoma cell viability qHTS. Summed up: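 Cells seeded at 1500 per well and incubated 5 hr at 37 °C. Compound added, then 40 hr at 37 °C. CellTiter-Glo added, 20 min at room temperature, luminescence read.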
Assay [3] can be described thus: Cell Viability - N2a (AID 540).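 Also: plate controls were DMSO alone for no effect and tamoxifen control for full effect; nearly all actives have a fitted effect of over 45% in size.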 As to conditions: N2a mouse neuroblastoma cell viability; activity change, negative = cytotoxicity: at 92.2 µM (top of the series). An outline of the steps: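 CellTiter-Glo ATP luminescence, read 20 min after reagent at room temperature, reported viability following 40 h compound treatment at 37 °C. N2a mouse neuroblastoma cells seeded 1500/well; Hill equation gave AC50.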

A short description of assay [4]: Cell Viability - SH-SY5Y (AID 544).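 Also: 0% = DMSO alone and -100% = 100 µM tamoxifen; nearly all actives have a fitted effect of over 55% in size.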 As to conditions: SH-SY5Y neuroblastoma cell viability; viability change, negative = cytotoxic: at 92.2 µM (top of the series). Summed up: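 Cytotoxicity measured via ATP-dependent luciferase luminescence (CellTiter-Glo) following 40 h, 37 °C exposure of 1500 SH-SY5Y cells per well. Concentration-response data were fitted with the standard Hill equation to give AC50.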

Assay [5] in a line: Cell Viability - LYMP2-009 (AID 968).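 Also: 0% = DMSO alone and the full-kill end = tetraoctylammonium bromide at 92 µM; nearly all actives have a fitted effect of over 55% in size.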 The settings on record: LYMP2-009 lymphoblastoid cell viability; series mostly up to 92.2 µM.
Assay [6] in a line: Cell Viability - LYMP2-015 (AID 971).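 Also: 0% = DMSO only and full effect = 92 µM tetraoctylammonium bromide; nearly all actives have a fitted effect of over 55% in size.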 The settings on record: LYMP2-015 lymphoblastoid cell viability; series mostly up to 92.2 µM. Summed up: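 Cytotoxicity readout: decrease in intracellular ATP (CellTiter-Glo luminescence) in 2500 LYMP2-015 lymphoblastoid cells/well after 24 h compound exposure at 37 C. Concentration-response data fitted with the standard Hill equation to give AC50.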

Assay [7] can be described thus: Cell Viability - LYMP2-017 (AID 972). Also: % is scaled to controls: 0 for no effect and ±100 for the full control effect; nearly all actives have a fitted effect of over 55% in size. The settings on record: LYMP2-017 lymphoblastoid cell viability; series mostly up to 92.2 µM. Summed up: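 CellTiter-Glo luminescence (cellular ATP, 30 min RT) measured cytotoxicity after 24 hr compound treatment at 37 C. Cells were a human lymphoblastoid line, LYMP2-017, plated at 2500/well and incubated 5 hr first; concentration-response fitted with Hill equation for AC50.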

Assay [8] is described as follows: Cell Viability - LYMP2-010 (AID 981). As to conditions: LYMP2-010 lymphoblastoid cell viability, qHTS; series mostly up to 92.2 µM. An outline of the steps: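 CellTiter-Glo ATP luminescence measured cytotoxicity after 24 h compound exposure at 37 C. LYMP2-010 cells were seeded at 2500/well, with tetraoctylammonium bromide as control; concentration-response curves gave AC50 values by the Hill equation.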

The target in assay [9] is Thyroid hormone receptor beta (Homo sapiens) (UniProt P10828). The assay can be described thus: qHTS assay for small molecule agonists of thyroid hormone receptor beta signaling (AID 588545; calls by dose curve;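 also: 0% = DMSO only and 100% = 10 nM T3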). As to conditions: TR-UAS-bla GripTite HEK 293, beta-lactamase ratio, agonist mode, 18 h; series mostly up to 76.7 µM. An outline of the steps:
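TR-UAS-bla-GripTite HEK 293 cells in medium with 2% charcoal/dextran FBS, 0.1 mM NEAA and 1 mM sodium pyruvate were treated with titrated compounds for 18 hrs at 37 C. Beta-lactamase reporter was read with CCF4 dye (ex 405, em 460/530 nm); EC50 from Hill fits.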

Assay [10] is described as follows: qHTS assay for small molecule agonists of the antioxidant response element (ARE) signaling pathway (AID 651741; active = well fitted activation curve with a large enough effect in the signal ratio; the % refers to the signal ratio; also: potency is read from the fitted curve at half-maximal effect; as to activation: % of control where 0% means no effect). As to conditions: HepG2 ARE-bla reporter, beta-lactamase FRET ratio, 16 h; series mostly up to 96 µM. Summed up: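 Stably integrated ARE-beta-lactamase reporter HepG2 cells; 16 h compound incubation, 37 C; LiveBLAzer FRET substrate 2 h at room temperature; fluorescence intensity.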

In assay [11] the target is Tumor necrosis factor (Homo sapiens) (UniProt P01375). The assay is described as follows: qHTS assay to identify small molecules that stimulate Tumor Necrosis Factor-alpha (TNF-alpha) secretion (AID 651757; active = well fitted curve in the direction sought with a large enough effect in the signal ratio; the % refers to the signal ratio; also: 0% is about no effect). As to conditions: Human cells, HTRF 665/615 ratio; series mostly up to 92.2 µM. An outline of the steps:
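Secreted TNF-alpha quantified by TR-FRET sandwich of two labeled anti-TNF-alpha antibodies, incubated 3 hr at room temperature. Preceded by 17 hr, 37 C compound treatment of THP-1 cells at 3000 cells/well.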

The nature of assay [12]: qHTS assay for environmental chemicals that activate the Aryl hydrocarbon Receptor (AhR) signaling pathway (AID 651777). Also: % of control where 0% means no effect; nearly all actives have a fitted effect of over 15% in size. The settings on record: 1A2-DRE human hepatoma cells, luciferase, 24 h; activation: active compounds read high. An outline of the steps: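 Following a 24 hr incubation with test chemicals at 37 C and 5% CO2, 1A2-DRE human hepatoma cells received One-Glo reagent; after 30 min at room temperature, luciferase output reflected CYP1A2 induction via AhR.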

For assay [13], the target named is Nuclear receptor ROR-gamma (Homo sapiens) (UniProt P51449). The assay is described as follows: qHTS assay for small molecule antagonists of the retinoid-related orphan receptor gamma (ROR-gamma) signaling pathway (AID 651802).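 Also: CHO cells with doxycycline-induced ROR-gamma expression; luciferase reporter luminescence driven by ROR response element; % is scaled to controls: 0 for no effect and ±100 for the full control effect; nearly all actives have a fitted effect of over 60% in size.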 As to conditions: ROR-gamma antagonist cell reporter assay; series mostly up to 92.2 µM. An outline of the steps:
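Luminescence (One-Glo, 30 min RT) measured 16 h after compound addition and doxycycline induction at 37C. Reporter: RORE-luciferase under TET-inducible ROR-gamma in CHO cells.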

Assay [14] can be described thus: qHTS assay for small molecule agonists of the antioxidant response element (ARE) signaling pathway measured by Nrf2-dependant transcriptional activity (AID 720636; active = well fitted curve in the direction sought with a large enough effect in the repeat runs; an effect the other way counts as inactive or inconclusive; also: % of control where 0% means no effect). The settings on record: ARE-luc HepG2, Nrf2 luciferase reporter, 16 h; series mostly up to 92.4 µM. Summed up: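 ONE-Glo luminescence, read 30 min after reagent addition at room temperature, reflected ARE reporter activity in HepG2 cells that had been incubated with compound for 16 hr at 37 C in 1% dialyzed FBS.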

Assay [15] has as its target Nuclear receptor subfamily 1 group I member 2 (Rattus norvegicus) (UniProt Q9R1A7). The assay is described as follows: qHTS assay for small molecule activators of the rat pregnane X receptor (rPXR) signaling pathway (AID 651751; call rule not given here; also: 0% is about no effect). The settings on record: rPXR reporter cells, luciferase (One-Glo), 24 h.
The nature of assay [16]: qHTS assay for small molecule activators of the human pregnane X receptor (PXR) signaling pathway (AID 720659; call rule not given here; also: 0% is about no effect). As to conditions: DPX-2 HepG2 CYP3A4-luciferase, 24 h; series mostly up to 92.3 µM.
Assay [17] has as its target Vitamin D3 receptor (Homo sapiens) (UniProt P11473). The assay can be described thus: qHTS assay for small molecule antagonists of vitamin D receptor signaling (AID 588541; calls by dose curve;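 also: receptor activated by calcitriol during compound treatment; % is scaled to controls: 0 for no effect and ±100 for the full control effect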). As to conditions: HEK293T VDR-UAS-bla, beta-lactamase ratio, antagonist mode; series mostly up to 76.7 µM. Summed up:
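VDR-UAS-bla HEK293T cells in 2% charcoal-stripped FBS were stimulated with 1-alpha,25-dihydroxyvitamin D3 (3 nM final) plus compound for 16 h at 37 C. The beta-lactamase CCF4 readout was normalized to 50 nM agonist and DMSO, and Hill fits gave IC50.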

Assay [18] has the same target. The assay is described as follows: qHTS assay for small molecule agonists of vitamin D receptor signaling (AID 588543; calls by dose curve;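 also: 0% = DMSO basal and 100% = reference agonist control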). The settings on record: HEK293T VDR-UAS-bla, beta-lactamase ratio, 16 h; series mostly up to 76.8 µM. An outline of the steps:
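qHTS in agonist mode: compound titrations stimulate a VDR-driven β-lactamase reporter in HEK293T cells over 16 h at 37 °C. Response normalized to 50 nM 1α,25-dihydroxyvitamin D3 = 100%, DMSO = 0%; Hill fitting gives EC50 and maximal response.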

A short description of assay [19]: Cell Viability - LYMP2-022 (AID 987). As to conditions: LYMP2-022 lymphoblastoid cell viability; series mostly up to 92.2 µM. An outline of the steps: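 Cytotoxicity read as decreased cellular ATP (CellTiter-Glo luminescence, 30 min room temperature) after 24 hours compound exposure of 2500 lymphoblastoid LYMP2-022 cells/well at 37 C. Concentration-response data fitted with standard Hill equation for AC50.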

Tumor necrosis factor (Homo sapiens), sequence (P01375 whole entry, looked up): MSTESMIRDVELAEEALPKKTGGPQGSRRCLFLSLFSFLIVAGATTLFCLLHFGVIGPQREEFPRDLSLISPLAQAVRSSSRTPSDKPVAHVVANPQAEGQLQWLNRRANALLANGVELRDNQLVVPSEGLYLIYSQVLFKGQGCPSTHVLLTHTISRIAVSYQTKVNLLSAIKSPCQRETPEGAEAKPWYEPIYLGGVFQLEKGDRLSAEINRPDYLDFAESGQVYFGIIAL
Nuclear receptor ROR-gamma (Homo sapiens), sequence (P51449 whole entry, looked up): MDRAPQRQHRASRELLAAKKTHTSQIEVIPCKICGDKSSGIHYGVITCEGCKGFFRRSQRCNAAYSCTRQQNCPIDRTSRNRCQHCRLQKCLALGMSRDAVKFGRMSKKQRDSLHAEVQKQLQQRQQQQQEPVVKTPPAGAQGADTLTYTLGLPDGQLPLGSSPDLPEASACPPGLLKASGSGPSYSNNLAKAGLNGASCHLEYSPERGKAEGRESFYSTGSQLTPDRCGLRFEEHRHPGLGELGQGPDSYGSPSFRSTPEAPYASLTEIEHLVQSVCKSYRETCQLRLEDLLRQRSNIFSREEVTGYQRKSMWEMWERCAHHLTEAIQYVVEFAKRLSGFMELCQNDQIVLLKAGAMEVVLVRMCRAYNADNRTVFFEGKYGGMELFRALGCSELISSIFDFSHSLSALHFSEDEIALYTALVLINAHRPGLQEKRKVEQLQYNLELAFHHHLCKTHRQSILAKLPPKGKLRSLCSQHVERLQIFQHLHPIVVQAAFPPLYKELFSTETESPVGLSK
Vitamin D3 receptor (Homo sapiens), sequence (P11473 whole entry, looked up): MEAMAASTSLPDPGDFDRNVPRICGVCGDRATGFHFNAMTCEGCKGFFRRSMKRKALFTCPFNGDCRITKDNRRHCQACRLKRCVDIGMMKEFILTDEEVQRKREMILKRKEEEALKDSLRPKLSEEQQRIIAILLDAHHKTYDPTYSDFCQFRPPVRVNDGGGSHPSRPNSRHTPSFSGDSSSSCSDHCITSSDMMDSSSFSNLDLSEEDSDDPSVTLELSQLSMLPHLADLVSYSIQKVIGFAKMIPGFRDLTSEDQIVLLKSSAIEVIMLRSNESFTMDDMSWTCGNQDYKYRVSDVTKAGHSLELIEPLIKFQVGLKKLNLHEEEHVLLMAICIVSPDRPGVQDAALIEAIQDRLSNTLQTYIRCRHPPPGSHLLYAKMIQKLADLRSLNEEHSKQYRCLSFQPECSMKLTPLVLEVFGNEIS
Nuclear receptor subfamily 1 group I member 2 (Rattus norvegicus), sequence (Q9R1A7 whole entry, looked up): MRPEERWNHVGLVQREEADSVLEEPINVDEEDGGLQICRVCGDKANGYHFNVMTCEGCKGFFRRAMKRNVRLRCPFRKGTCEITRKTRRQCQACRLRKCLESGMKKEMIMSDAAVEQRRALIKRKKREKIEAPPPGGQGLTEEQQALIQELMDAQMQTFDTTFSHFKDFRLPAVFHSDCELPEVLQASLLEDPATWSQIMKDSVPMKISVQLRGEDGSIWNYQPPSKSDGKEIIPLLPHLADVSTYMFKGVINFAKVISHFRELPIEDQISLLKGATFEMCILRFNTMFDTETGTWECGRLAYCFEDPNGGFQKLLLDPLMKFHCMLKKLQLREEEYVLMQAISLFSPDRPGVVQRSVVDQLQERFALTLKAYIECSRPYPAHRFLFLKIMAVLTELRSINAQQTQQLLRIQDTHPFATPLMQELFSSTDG
Thyroid hormone receptor beta (Homo sapiens), sequence (P10828 whole entry, looked up): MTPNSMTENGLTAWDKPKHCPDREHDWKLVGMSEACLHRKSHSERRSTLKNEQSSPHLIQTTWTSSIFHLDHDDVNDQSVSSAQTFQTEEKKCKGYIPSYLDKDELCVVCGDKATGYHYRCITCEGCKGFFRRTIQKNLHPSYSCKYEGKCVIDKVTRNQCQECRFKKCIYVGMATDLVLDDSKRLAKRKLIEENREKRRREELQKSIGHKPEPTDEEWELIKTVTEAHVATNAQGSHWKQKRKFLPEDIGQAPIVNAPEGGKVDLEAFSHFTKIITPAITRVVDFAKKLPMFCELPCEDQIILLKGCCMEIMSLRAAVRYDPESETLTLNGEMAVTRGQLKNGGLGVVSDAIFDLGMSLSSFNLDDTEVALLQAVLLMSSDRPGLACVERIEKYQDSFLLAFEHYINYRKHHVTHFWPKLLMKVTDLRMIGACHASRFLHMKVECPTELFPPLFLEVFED

`C=C(C#N)C(=O)OCC`: the Potency in [1] and in assay [2] was above 92 µM throughout. In addition, the activity change, negative = cytotoxicity in assay [3] is -3.66%. Moreover, the Potency entry in assay [4], in assay [5], in [6], in [7], in assay [8] and in assay [9] was “inactive” each time. In addition, the Potency entry in assay [10], in [11], in assay [13] and in assay [14] was “inactive” throughout. The activation in assay [12] is -0.801%. The max response in assay [15] is -1.42%. The molecule was classed as inactive in assay [16].
Turning to `CC(/C=C/C=C(C)/C=C/C(=O)O)=C\C=C\C=C(C)\C=C\C=C(C)\C=C\C(=O)O`, the Potency was above 92 µM in assay [1], above 92 µM in assay [2] and 37.6 µM (active) in assay [10]. Besides, in assay [3], the activity change, negative = cytotoxicity is -5.79%. In addition, in assay [4], the viability change, negative = cytotoxic is -97% (active). Moreover, the Potency entry in assay [5], in assay [6], in [7], in [8], in [17] and in [18] was “inactive” each time. The Potency result in assay [13] was “inactive”. Also, the activation in assay [12] was 9.06%. For the same molecule, the max response in assay [15] is 10.8%. Besides, the outcome in assay [16] was inactive.
Turning to `Brc1cc(Oc2cc(Br)c(Br)c(Br)c2Br)c(Br)c(Br)c1Br`, the Potency in assay [1] and in [2] was above 92 µM in each case. Moreover, in [3], the activity change, negative = cytotoxicity was -25%. Moreover, the Potency result in assay [5], in assay [6], in [7], in assay [8], in assay [19] and in assay [9] was “inactive” throughout. Moreover, the Potency result in assay [10], in assay [11], in assay [13] and in assay [14] was “inactive” in each case. In addition, in assay [12], the activation was -1.15% and -2.65%. Moreover, the max response in [15] is 2.26% and 7.81%.
For `O=[N+]([O-])c1ccccc1Nc1ccccc1`, the Potency in assay [1] and in [2] was above 92 µM each time. Moreover, the activity change, negative = cytotoxicity in assay [3] is -9.33%. Further, the Potency entry in [4], in [5], in assay [6], in assay [7], in [8] and in [19] was “inactive” in each case. The Potency entry in assay [17], in assay [18], in [11] and in assay [14] was “inactive” each time. In assay [12], the activation was 1.93%. Further, in assay [15], the max response was -3.61%. Moreover, the molecule was called inactive in assay [16].
Turning to `CCc1ccc(C(c2ccc(CC)cc2)C(Cl)Cl)cc1`, the results for the Potency in [1], in assay [2] and in assay [10] were above 92 µM, above 92 µM and 66.8 µM (active), respectively. Besides, the Potency result in assay [4], in assay [5], in assay [6], in assay [7], in assay [8] and in assay [19] was “inactive” in each case. In addition, the Potency result in assay [17], in [18], in assay [9], in [11] and in assay [14] was “inactive” throughout. Moreover, in assay [12], the activation was -0.69%. For the same molecule, the max response in assay [15] is 1.82%.
